Compound activity (PubChem)
AHR act = activates the human aryl hydrocarbon receptor; P35869; AHR-responsive luciferase reporter cells, luminescence; activation, % at 5 µM; hit rate 2.5% among 320,000; in the data active = activation above about 47%;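 also: 0% = vehicle wells and 100% = reference agonist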
hcDAF-12 act = activates DAF-12 receptor from parasite H. contortus | activation, % at 6.8 µM | AID 652067 | hit rate 1.4% among 370,000 | HEK293 hcDAF-12 lit1-tk-luc reporter, luminescence; 0% DMSO, 100% Δ7-dafachronic acid;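 active = activation above the mean of all tested compounds plus 3 SD, cut at about 5.5% in these data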;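 also: 100% = response to 3 µM Δ7-dafachronic acid high control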
DAX1 inh-1 = inhibitors of human orphan nuclear receptor DAX1 (NR0B1); P51843; HEK293 Gal4-DAX1 luciferase reporter, luminescence; inhibition, % at 6.75 µM; hit rate 0.99% among 340,000; AID 504766;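 active = inhibition above the mean over all tested compounds plus 3 SD, cut at about 4.2% in these data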;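 also: 0% = DAX1-transfected cells with DMSO and 100% = empty-vector control cells with DMSO; inhibition shows as a rise in luminescence from relieved DAX1 repression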
Target sequence (P51843 207-470 limits assumed): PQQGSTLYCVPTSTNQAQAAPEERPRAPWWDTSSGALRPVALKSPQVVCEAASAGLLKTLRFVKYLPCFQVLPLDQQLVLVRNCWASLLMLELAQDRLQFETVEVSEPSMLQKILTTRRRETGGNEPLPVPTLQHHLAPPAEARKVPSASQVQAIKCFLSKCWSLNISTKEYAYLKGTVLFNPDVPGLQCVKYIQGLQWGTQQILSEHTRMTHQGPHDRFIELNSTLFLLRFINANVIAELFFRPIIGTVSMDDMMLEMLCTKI
ssDAF-12 act = S. stercoralis DAF-12 activation, primary screen; HEK293 ssDAF-12/GRIP1 lit1-tk-luc reporter, luminescence; % of 3 µM dafachronic acid response; activation, % at 6.8 µM; hit rate 1% among 370,000;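 active = activation above the mean over all tested compounds plus 3 SD, cut at about 0.9% in these data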;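 also: 0% = DMSO-only wells and 100% = 3 µM delta7-dafachronic acid wells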
DAX1 inh-2 = blocks DAX1 repression of SF-1 activated StAR promoter. HEK293T StAR-luciferase reporter, SF-1/DAX-1 repression relief. inhibition, % at 6.8 µM. hit rate 1.1% among 370,000. AID 652010;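 active = inhibition above the mean over all tested compounds plus 3 SD, cut at about 3.6% in these data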;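 also: 0% = DAX-1 cells with DMSO and 100% = cells lacking DAX-1 with DMSO; higher inhibition means more luminescence from relief of DAX-1 repression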
hgDAF12 agonist = agonists of H. glycines DAF-12 nuclear receptor; HEK293 GAL4-hgDAF12 UAS-luciferase reporter, agonist luminescence; normalized to butyrate control; activation, % at 6.8 µM; hit rate 1.8% among 370,000; AID 687014;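 active = activation above a cutoff set at the mean of all screened compounds plus 3 SD, cut at about 10% in these data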;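 also: 0% = DMSO wells and 100% = sodium butyrate wells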
An asterisk follows results filed as active; nt = not tested or not shown. The list is not random: actives were taken first. Their share in the collection is about 5.7%.

SMILES | AHR act | hcDAF-12 act | DAX1 inh-1 | ssDAF-12 act | DAX1 inh-2 | hgDAF12 agonist
CC(C)N1CCN(c2ccncc2S(=O)(=O)N2CCCCC2)CC1 | nt | 1 | 0 | 0 | 1 | 2
COc1ccc(NS(=O)(=O)c2cccc(C(=O)NNC(=O)CN3C(=O)NC(C)(C)C3=O)c2)cc1 | 1 | -1 | 0 | -1 | 0 | 0
COc1ccc(S(=O)(=O)Nc2cc(SCC(=O)O)c(O)c3ccccc23)cc1 | 66* | 5 | -1 | 0 | -1 | -2
C=CCNc1nc(-c2ccc([N+](=O)[O-])cc2)cs1 | -3 | 1 | -1 | -1 | 0 | 12*
Cc1cccc(CN2CCc3c([nH]c4ccccc34)C2CC(C)C)n1 (stereo not drawn) | 12 | 5 | 4.7* | 0 | 0 | -3
CC(=O)Nc1ccc(NC(=O)CSc2ncc(C(=O)Nc3ccc(Cl)cc3)c(=O)n2C)cc1 | 68* | nt | 1 | nt | nt | nt
O=C(Nc1ccc(F)cc1)Nc1sccc1-c1nc2ccccc2s1 | 60* | 0 | 1 | -1 | 0 | 2
O=C(CSc1nnc(-c2cccnc2)n1-c1ccccc1)Nc1ccccc1 | 0 | -2 | -2 | -1 | 0 | 12*
COCCNC(=O)c1ccc2c3n(nc2c1)-c1ccc(Cl)cc1CO3 | 4 | 3 | 2 | -1 | 1 | 7
O=C(NCc1ccccc1)C(c1ccccc1F)n1c(=O)c(-c2cc3ccccc3[nH]2)nc2ccccc21 (stereo not drawn) | nt | 3 | nt | 0 | -1 | 1
COc1ccccc1NS(=O)(=O)c1cccc(C(=O)OCc2nc3ccccc3s2)c1 | 24 | 5.6* | 1 | 2.7* | 1 | 5
O=C(C[n+]1cnn(CC(=O)c2ccc(Cl)cc2Cl)c1)c1ccc([N+](=O)[O-])cc1 | 1 | -2 | -1 | -1 | 0 | 2
COCCn1c(C)cc(C(=O)CSc2nnnn2C2CCCC2)c1C | -5 | -1 | -3 | -2 | -2 | -9
S=C(c1ccc(-c2ccc(Br)cc2)o1)N1CCOCC1 | 11 | 3 | nt | 0 | 2 | 12*
Cc1ncsc1C(=O)Nc1nc2c(s1)CC(C)CC2 (stereo not drawn) | 14 | 3 | 1 | 0 | 3 | 13*
C=CCOc1cccc(C(=O)Nc2ncn[nH]2)c1 | 58* | 0 | 0 | -1 | 2 | 0
CS(=O)(=O)c1ccc(Nc2nc(C(N)c3ccccc3Cl)cs2)cc1 (stereo not drawn) | nt | -3 | nt | -1 | 0 | -1
COc1cccc(C2c3c(oc4ccccc4c3=O)C(=O)N2c2ccccn2)c1 (stereo not drawn) | 0 | -1 | 4 | -2 | 0 | 0
COc1cc(SC)ccc1C(=O)NCCCn1ccnc1 | 59* | 0 | 0 | -1 | 0 | 1
Cc1cc(C)c2nc(NC(=O)c3cc(C)on3)sc2c1 | -6 | -3 | -1 | -2 | -1 | -6
COc1c(O)ccc(/C=C(\C#N)c2nc3ccccc3[nH]2)c1[N+](=O)[O-] | 50* | 5 | 1 | -1 | 0 | 3
COc1cc(-c2csc(C)n2)ccc1O | 2 | 0 | 4.3* | -1 | 0 | 1
COc1ccccc1N=Nc1c(C)[nH][nH]c1=O | -1 | -1 | 3 | -1 | 0 | 0
COc1ccc(C(=O)Nc2c(O)ccc3ccccc23)cc1OC | 53* | 2 | 0 | -1 | 0 | -1
COc1ccccc1NC(=S)NNC(=O)c1nn(C)c(C)c1Br | -1 | 3 | 2 | 0 | 1 | 12*
SMILES | AHR act | hcDAF-12 act | DAX1 inh-1 | ssDAF-12 act | DAX1 inh-2 | hgDAF12 agonist
Cc1ccc(Cc2c(-c3cccc(Cl)c3)nc3ccc(Cl)cn23)cc1 | nt | 2 | nt | 0 | 3 | 3
O=C(CC1CCCC1)N1CC[C@H]2[C@H](CCCN2Cc2ccccc2)C1 | nt | 0 | nt | -1 | 1 | -1
CNC(=S)NNc1nc(C)cc(C)n1 | 3 | -2 | 4 | -1 | 0 | -1
COCCN(Cc1cc2cc(C)ccc2n2nnnc12)C(=S)Nc1ccc(OC)cc1 | nt | -1 | -1 | 0 | 0 | -4
Cc1ccc2nc(-c3ccc(Cl)cc3)c(Cc3cccc(F)c3)n2c1 | nt | 0 | nt | 0 | 3 | 8
COc1cccc(CC(NC(C)=O)C(=O)NC2CCN(c3nnnn3-c3ccccc3)CC2)c1 (stereo not drawn) | 0 | -1 | 4.3* | -1 | 0 | 0
